Hits are enriched below; roughly 1.7% of the tested compounds scored in any of these assays.
Vc quorum ag: quorum light induction in luxS cqsA deficient V. cholerae. V. cholerae BH1578 lux reporter, luminescence, 6 h. activation, % at 18.7 µM. 350,000 compounds, 0.16% hits. AID 588436; in the data active = activation mostly above about 9.7%, no sharp cut-off
MazF activator: MazEF (E. coli) toxin RNase activation. P0AE70. FAM/BHQ RNA-DNA oligo cleavage fluorescence, 5 h. activation, % at 20 µM. 350,000 compounds, 0.32% hits. AID 504720; in the data active = activation above about 50%
Target sequence (P0AE70 whole entry, looked up): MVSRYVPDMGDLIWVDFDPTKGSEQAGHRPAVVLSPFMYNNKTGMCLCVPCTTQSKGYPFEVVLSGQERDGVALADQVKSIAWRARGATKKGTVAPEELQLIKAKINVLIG
SARS 3CLpro inh-1: SARS-CoV 3CLpro protease inhibition | AID 1706 | inhibition, % at 6 µM | 290,000 compounds, 0.14% hits | P0C6X7 | recombinant SARS-CoV 3CLpro, quenched FRET peptide cleavage; in the data active = inhibition above about 12%
VHR inh abs: blocks human VHR1 dual specificity phosphatase; inhibition, % at 13.3 µM; 290,000 compounds, 0.52% hits; AID 1654; P51452; recombinant VHR phosphatase, pNPP absorbance; in the data active = inhibition above about 50%
Target sequence (P51452 whole entry, looked up): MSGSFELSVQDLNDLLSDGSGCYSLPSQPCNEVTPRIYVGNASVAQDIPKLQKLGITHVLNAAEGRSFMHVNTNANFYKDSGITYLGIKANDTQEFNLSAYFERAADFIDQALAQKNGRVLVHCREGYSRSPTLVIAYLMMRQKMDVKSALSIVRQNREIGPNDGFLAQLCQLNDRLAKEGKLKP
PfHsp40 yeast: compounds rescuing yeast from Plasmodium falciparum HSP40 toxicity; S. cerevisiae expressing PfHsp40, growth rescue, ATP luminescence; growth rescue, % at 12.5 µM; 340,000 compounds, 0.68% hits; AID 504582; in the data active = growth rescue above about 28%, passing the limit was not always enough;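 also: yeast W303a lacking pdr1 and pdr3 grown in galactose medium; growth measured after three days at 30 °C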
BJeLR viability: BJeLR cell viability loss | inhibition, % (concentration not given with the values) | 300,000 compounds, 0.17% hits | BJeLR (HRASV12) viability, CellTiter-Glo ATP luminescence, 48 h; in the data active = inhibition above about 50%
SARS 3CLpro inh-2: SARS 3CLpro inhibition, confirmation assay; QFRET protease activity assay; AID 1879; 380 compounds, 36% hits; shares compounds with SARS 3CLpro inh-1; inhibition, % at 6 µM; in the data active = inhibition above about 13%
* hit, by the source's call; i = inactive; nt = no result shown.

SMILES	Vc quorum ag	MazF activator	SARS 3CLpro inh-1	VHR inh abs	PfHsp40 yeast	BJeLR viability	SARS 3CLpro inh-2
CCN(CC)CC(=O)NCC1(c2ccccc2)CCCC1	-1	-6	-2	5	-1	3	nt
COc1cccc(N2C(=O)/C(=C/c3ccc(C)o3)C(=O)NC2=S)c1	0	0	13*	-16	5	4	-4
COc1ccc(C2/C=C\CN(C(=O)OCC3c4ccccc4-c4ccccc43)CC(=O)N2Cc2cccc(F)c2)cc1 (configuration not stated)	0	-9	nt	nt	0	nt	nt
CCc1nc2ccc(C(=O)NCCCN3CCCC3=O)cn2c1N(C=O)CC	3	nt	nt	nt	nt	nt	nt
O=C(Oc1ccc(Br)cc1C(=O)/C=C/c1ccccc1F)c1ccco1	i	-11	22*	nt	4	6	43*
COc1ccc(Cn2c(O)c(C=Nc3ccc(O)cc3)c3ccccc3c2=O)cc1	0	-7	0	-32	1	1	nt
O=C(NN1C(=O)/C(=C/c2ccc(O)cc2)SC1=S)c1ccccc1O	0	-514	13*	4	1	1	-2
Oc1ccc(Cl)cc1Cc1cc(Cl)ccc1O	i	-5	13*	9	234*	3	7
O=C(Nc1c2c(nn1-c1ccc(Cl)cc1)CS(=O)(=O)C2)c1ccc2c(c1)OCO2	3	-3	0	3	1	10	nt
COc1ccc(NS(=O)(=O)c2ccc3oc(Nc4ccc5c(c4)OCCO5)nc3c2)cc1	i	1	13*	-6	4	1	5
CCOC(=O)c1c(C)oc2c1c1c(c3ccccc32)OCN(Cc2ccccn2)C1	3	-16	13*	38	-2	4	-3
C/C(=N\NC(=O)CN1CCCCC1)c1cccc([N+](=O)[O-])c1	i	10	nt	nt	1	3	nt
O=C(/C=C/c1c(F)cccc1Cl)Nc1cccnc1	-1	4	20*	22	-1	-5	16*
O=C(CN1C(=O)NC2(CCOc3ccccc32)C1=O)NCCc1ccc(F)cc1 (configuration not stated)	i	-3	nt	nt	1	nt	nt
CC1(C)CC(Cc2ccc(C(=O)c3ccccc3)cc2)N(C(=O)OC(C)(C)C)N1 (configuration not stated)	0	-2	nt	nt	nt	nt	nt
Cc1ccc(S(=O)(=O)N2CCN(S(=O)(=O)c3ccc4c(c3)OCCO4)CC2)cc1	i	-16	12*	18	0	-7	-3
CC(=O)n1cc(N(C(=O)CCl)c2ccc(Cl)cc2)c2ccccc21	0	4	13*	29	nt	108*	35*
Cc1ccc(CN2C(=O)CSc3ccc(C(=O)NCCN4CCOCC4)cc32)cc1	0	-1	19*	6	0	0	8
Cc1ccccc1Nc1nnc(SCC(=O)Nc2ncc(C(F)(F)F)cc2Cl)s1	-2	-13	20*	-12	1	-2	-4
N#Cc1c(NC(=S)NC(=O)c2ccccc2)sc2c1CCC2	0	17	21*	-4	0	10	-3
CC(=O)N(C)c1ccc(NS(=O)(=O)c2cc(Cl)ccc2Cl)cc1	0	-1	14*	20	-1	1	-2
NC(=O)CCn1c(C(=O)c2ccc(Cl)cc2)c2ccccc2[n+]1[O-]	-1	1	46*	-22	-1	-13	48*
CC(C)C[C@H](NC(=O)c1nc[nH]c1C(=O)NCc1ccc(CNC(=O)OC(C)(C)C)cc1)C(=O)OC(C)(C)C	-1	7	14*	24	4	-7	13*
O=C1c2[nH]nc(-c3ccccc3O)c2C(c2ccccc2F)N1Cc1ccco1 (configuration not stated)	0	0	13*	7	1	1	2
FC(F)(F)c1cccc(NC(=S)NNC(=S)NCc2ccccc2)c1	i	-13	14*	-4	1	-10	2
SMILES	Vc quorum ag	MazF activator	SARS 3CLpro inh-1	VHR inh abs	PfHsp40 yeast	BJeLR viability	SARS 3CLpro inh-2
CC(C)(C)OC(=O)NCCC(=O)Oc1ccc2ccc(=O)oc2c1	4	6	29*	26	-1	7	59*
Nc1nonc1C(=O)NCCN=Cc1ccccc1O	nt	-1	2	16	-1	-7	nt
O=C(/C=C\Nc1ccc2c(c1)OCO2)c1cccs1	0	0	-3	25	0	-13	nt
O=C(/C=C/c1cccs1)Nc1scc(-c2ccccc2)c1C(=O)O	2	-12	23*	-17	17	15	61*
COc1cccc(C(C(=O)NCC2CCCO2)N(C(=O)Cn2nnc3ccccc32)c2ccc(NC(C)=O)cc2)c1OC (configuration not stated)	0	7	15*	20	0	7	9
COc1cc(NC(=O)C2CC(c3cccc(Br)c3)=NO2)cc(OC)c1OC (configuration not stated)	-1	-4	13*	13	2	-1	2
COc1ccc(C(=O)n2nc(C)cc2C)cc1OC	0	2	-2	7	1	-3	nt
O=C(O)c1ccc(N/N=C/c2cccc(F)c2)cc1	0	-1	2	2	3	4	nt
COc1ccc(CCn2c(C)ccc2C)cc1OC	nt	nt	2	9	nt	-7	nt
COc1ccc(CCNC(=O)CCCn2c(SCC(N)=O)nc3cc4c(cc3c2=O)OCO4)cc1OC	nt	nt	4	14	nt	-10	nt
O=C(NCCc1ccccc1)C(=O)NCC1OCCN1S(=O)(=O)c1ccc2c(c1)OCCO2 (configuration not stated)	i	4	15*	-7	1	2	0
O=C(Oc1cccnc1)c1ccco1	-8	15	0	-4	-1	-2	nt
Cc1nc(Nc2nc(CSc3nc4ccccc4[nH]3)cc(=O)[nH]2)nc2ccccc12	0	-70	2	8	0	-8	nt
CNC(=O)N(O)C1N(/N=C/c2cccs2)C(=S)SC1(C)C (configuration not stated)	-2	9	13*	-5	0	-7	2
COc1ccc(N(C(=O)Cn2nnc3ccccc32)C(C(=O)NCc2ccco2)c2ccc(C)o2)cc1 (configuration not stated)	1	9	21*	7	1	2	26*
CCCCC(=O)N(C)c1c(C)nc2ccc(C(=O)N3CCN(C(=O)c4ccco4)CC3)cn12	i	nt	nt	nt	nt	nt	nt
O=C(CSc1nnc(COc2ccc(Cl)cc2)o1)Nc1nccs1	-6	2	nt	nt	nt	nt	nt

Screening data deposited in PubChem by several laboratories.
